VACV mCherry inh: qHTS for Stage-Specific Inhibitors of Vaccinia Orthopoxvirus: mCherry Reporter Primary qHTS; Vaccinia virus mCherry reporter infection, fluorescence; Potency, µM (series often up to 36.5 µM), hits mostly inhibitors; hit rate 0.63% among 310,000; calls by dose curve; tested in A549 cells; further: nearly all actives have a fitted effect of over 35% in size
HCMV inh: qHTS Assay for inhibitors of the human cytomegalovirus (HCMV) | AID 1259415, 2018 | hit rate 4.5% among 410,000 | activity change, negative = inhibition, % at 57.5 µM | HFF cells, HCMV-luciferase reporter, 72 h; stronger effect = lower value; in the data active means activity change below about -60%; inconclusive means no clear call, values can overlap the other calls; inactive means above about -39%
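Cell-based, HFFs, 1000 cells/well, 16 h 37C; cpds in DMSO + HCMV-luc, MOI 1 PFU/cell; 72 h 37C; OneGlo luminescence after 5 min RT; norm. to buffer vs Salinomycin 10uM.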
HCV inhibitor: qHTS Assay for Inhibitors of Hepatitis C Virus (HCV) | Huh7.5.1 HCVcc-Cre infection, luciferase reporter, 44 h | Potency, µM (top dose mostly 41.8 µM), hits mostly inhibitors | hit rate 3.4% among 340,000 | AID 651820, 2012
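Whole-lifecycle infectious HCVcc-Cre system; cells 1,000/well, compound then virus (~0.5 moi) added 4 h after plating, 44 h culture. Luciferase read 15 sec following 15 min substrate incubation, room temp.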
FMDV inh: High Throughput Screening for Foot and Mouth Disease Virus Antivirals. Potency, µM (series often up to 57.9 µM), hits mostly inhibitors. hit rate 1.2% among 410,000. FMDV antiviral cell-based qHTS; calls by dose curve; tested in HEK293T cells; further: read-out not given here; nearly all actives have a fitted effect of over 45% in size
FBPA Giardia inh: qHTS Assay for Inhibitors of Fructose-1,6-bisphosphate Aldolase from Giardia Lamblia. AID 2451, 2010. Potency, µM (top dose mostly 59.6 µM), actives largely listed as inhibitors. hit rate 0.71% among 290,000. purified Giardia FBPA; further: nearly all actives have a fitted effect of over 55% in size
Target sequence (A8B2U2 whole entry, looked up): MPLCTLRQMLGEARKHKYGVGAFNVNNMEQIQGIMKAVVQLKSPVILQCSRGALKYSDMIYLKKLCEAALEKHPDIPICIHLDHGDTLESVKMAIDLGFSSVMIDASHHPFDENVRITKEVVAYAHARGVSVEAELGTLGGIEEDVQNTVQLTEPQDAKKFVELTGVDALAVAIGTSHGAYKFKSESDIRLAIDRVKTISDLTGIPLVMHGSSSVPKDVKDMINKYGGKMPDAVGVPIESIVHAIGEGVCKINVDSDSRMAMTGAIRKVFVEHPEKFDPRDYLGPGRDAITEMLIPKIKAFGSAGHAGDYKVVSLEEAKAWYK
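40 nM FBPA preincubated 10 min at RT with compound (up to 57.5 uM final), then substrate plus GAPDH/TPI/NAD/arsenate coupling and diaphorase/resazurin added. Fluorescence read after 20 min at RT, 525/598 nm.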
VACV Venus inh: qHTS for Stage-Specific Inhibitors of Vaccinia Orthopoxvirus: Venus Reporter Primary qHTS; Vaccinia virus Venus reporter expression, fluorescence; Potency, µM (titrated, usually from 36.5 µM), hits mostly inhibitors; hit rate 0.46% among 330,000; AID 720580, 2013; calls by dose curve; tested in A549 cells; further: nearly all actives have a fitted effect of over 30% in size
Numbers stand for hits; 0 = inactive; ? = inconclusive; - = no result given; [ ] = another dose, or the depositor's remark. Rows were chosen to be rich in hits. Some 7.5% of all compounds tested hit in one or more screens of this group. Unless noted, the call rests on the fitted dose curve; in most records, active means well fitted curve in the direction sought with a large enough effect; inconclusive means small, poorly fitted or top-dose-only effect, or another doubt; inactive means no such curve, though single readings can be large; an effect the other way counts as inactive or inconclusive.

SMILES	VACV mCherry inh	HCMV inh	HCV inhibitor	FMDV inh	FBPA Giardia inh	VACV Venus inh
COc1cc(C2=NOC(C(=O)NCc3ccc(F)cc3)C2)cc(OC)c1OC (stereo not given)	-	-83.8	?	0	0	-
N#Cc1ccc(-c2ccc(OCC(O)Cn3nnc4ccccc43)cc2)cc1 (stereo not given)	?	0	?	28µM	0	0
CN1CCN(C(=O)c2sc(=S)n(-c3ccccc3)c2N)CC1	-	-91.9	0	0	5.61µM	-
CCOC(=O)N1CCN(S(=O)(=O)c2ccc(C)c([N+](=O)[O-])c2)CC1	0	-62.0	0	0	0	0
O=C(NNC(=O)C1CCN(c2ncccn2)CC1)c1ccc(F)cc1	0	0	0	0	0	0
CC(=O)Nc1ccc(/C=C/C(=O)c2ccc(-n3nncc3-c3ccccc3)cc2)cc1	0	-	-	-	-	0
C[C@@H]1C[C@@H]2OC(=O)[C@]3(C)[C@H]2[C@@H](OC3(C)O)[C@]2(C)C(=O)C=C[C@H]12 (stereo not given in full)	0	0	0	0	0	?
O=C(c1ccc(-c2nc3ccccc3s2)s1)N1CCOCC1	0	-71.5	?	8.91µM	0	0
NC(=S)N/N=C/c1ccc(-c2ccccc2)o1	-	0	0	0	0	-
CCOC(=O)c1c(S(=O)(=O)N2CCCC(C(=O)Nc3cccc(C)n3)C2)c(C)n(C)c1C (stereo not given)	0	0	0	0	-	0
COc1ccc(-c2nnc(SCC(=O)NCc3ccccc3)nc2-c2ccc(OC)c(OC)c2)cc1OC	?	-78	-	0	-	0
CCOc1ccc(S(=O)(=O)NCCc2c(C)[nH]c3c(Cl)cccc23)cc1C	0	?	-	0	-	0
COc1ccc(NC(=O)c2ccc(C)cc2)cc1	-	0	0	0	0	-
CCOc1ccc(C(=O)NC2CCN(C(=O)Nc3ccc(F)cc3)CC2)cc1	0	0	0	0	0	0
O=[N+]([O-])c1cc(CN2CCOCC2)c2cccnc2c1O	0	-	0	0	0	0
CCOc1cc(OCC)cc(C(=O)Nc2cccc(-c3nc4ccccc4[nH]3)c2)c1	11µM	-98	-	?	-	11µM
COc1ccc(NS(=O)(=O)c2cccc(C(=O)N3CCN(S(=O)(=O)c4ccccc4)CC3)c2)cc1	-	0	10µM	?	-	-
CCOC1=C2CN(S(=O)(=O)c3ccc(C)cc3)[C@H](c3cccc4ccccc34)C[C@H]2C(C#N)(C#N)C(C#N)(C#N)C1	0	-	-	?	-	0
COc1cc(/C=N\NC(=O)c2ccc(-c3ccccc3)cc2)cc(Br)c1O	?	-68	?	0	-	0
COC(=O)c1cc2oc(C)cc2n1CC(=O)Nc1ccc(C)c(C)c1	0	0	4µM	0	0	0
CCCn1nc(NC(=O)C2CCCO2)c2cc3cccc(C)c3nc21 (stereo not given)	?	0	11µM	0	0	0[7.34 µM]
Fc1ccc(-c2cn3cc(Cc4ccccc4)sc3n2)cc1	0[7.34 µM]	-66.2	-	12.6µM	-	0[7.34 µM]
COCCN1Cc2cccc(C(=O)Nc3ccc(-c4nc5ccccc5[nH]4)cc3)c2C1=O	0	0	0	0	0	0
O=C(COC(=O)c1ccc(Cl)cc1)NCC1CCCCC1	0	0	0	0	-	0
CC(Oc1ccc(F)cc1)C(=O)Nc1cc(Cl)ccc1-n1cncn1 (stereo not given)	0	0	?	0	-	0
SMILES	VACV mCherry inh	HCMV inh	HCV inhibitor	FMDV inh	FBPA Giardia inh	VACV Venus inh
Cc1ccc(S(=O)(=O)NC(=O)COc2ccc([N+](=O)[O-])cc2)cc1	0	0	0	0	0	0
CCCCn1c(=O)[nH]c2nc3cc(N)ccc3nc2c1=O	0	0	0	0	0.14µM	0
Cc1ccccc1OCC(=O)NC(=S)Nc1ccccc1N1CCN(S(C)(=O)=O)CC1	0	0	0	?	-	0
Cc1ccc(NC(=O)c2nc[nH]c2C(=O)N2CCc3ccccc3C2)cc1	0	-75	0	0	-	0
CCC[C@H]1[C@@H](NS(=O)(=O)c2ccc(-c3ccccc3)cc2)CC[C@@]23CCCN2C(=O)CCC[C@@H]13	-	0	-	-	-	-
COc1ccc(N(C(=O)c2ccco2)C(C(=O)NC2CCCC2)c2cccs2)cc1 (stereo not given)	0	-69	0	0	0	0
Cc1ccc(C(=O)N/N=C/c2c(O)ccc3ccccc23)cn1	2.24µM	-97.2	4.47µM	0	0	?
CCOc1cc(C(=O)Nc2cc(C)ccc2C)ccc1OCC(=O)N1CCCCC1	0	-70.7	0	0	0	0
CC(C)C12CN3CC(C(C)C)(CN(C1)C3c1ccc(Cl)cc1)C2=O (stereo not given)	0	0	-	0	-	0
O=C(Nc1ccccc1)c1sccc1Oc1ccc([N+](=O)[O-])cc1F	0	0	0	0	0	0
CCn1nc(C)c(CN2Cc3ccccc3OC(c3ccccc3OC)C2)c1C (stereo not given)	0	-	-	0	-	0
CCCCn1nc(C(=O)NC2CCCCC2)c2ccccc2c1=O	0	0	-	0	-	0
Cc1ccc(C(=O)NCCC(=O)NCc2ccco2)cc1	-	0	0	0	0	-
Cc1cccc(OCCC(=O)OCC(=O)Nc2c(C)nn(-c3ccccc3)c2C)c1	0	-	0[8.37 µM]	0	-	0
Cc1ccc(C(C)C)c(OCC(O)CN(C)Cc2ccccc2)c1 (stereo not given)	0	-70	?	?	0	?
CCOc1ccc(S(=O)(=O)Nc2cccc(-c3ccc(OCC)nn3)c2)cc1	0	?	-	0	-	0
Cc1occc1C(=O)N/N=C/c1c(O)ccc2ccccc12	1.78µM	-101.4	?	0	0	?
N#CC1=C(N)Oc2cc(O)ccc2C1c1cccs1 (stereo not given)	-	0	0	?	0	0
CN1CCN(c2nc(-c3cccs3)cc(C(F)(F)F)n2)CC1	-	0	2.8µM	0	0	-
CC(C)CNc1nc(SCC(=O)Nc2ccccc2)nc(N2CCOCC2)n1	0	0	0	0	0	0
N#Cc1c(-c2ccccc2)nc(-c2ccccc2)[nH]c1=O	0	0	0	0	0	0
Cn1cccc1/C=N\NC(=O)c1cncc(Br)c1	0	?	0	0	0	0
COc1cc(-c2cc(C(=O)Nc3ccc(S(=O)(=O)NCc4ccco4)cc3)c3ccccc3n2)cc(OC)c1OC	?	-63	0.28µM	?	0	0
COc1cccc(/C=N/NC(=O)C(=O)Nc2ccccc2OC(F)(F)C(F)F)c1O	10µM	-94	?	0	0	?
Cc1ccc(N2CC(NC(=O)C(=O)c3c[nH]c4ccccc34)CC2=O)cc1 (stereo not given)	0[7.34 µM]	0	-	0	-	0[7.34 µM]
Cn1nccc1C(=O)N/N=C/c1c(O)ccc2ccccc12	-	-98.8	0.891µM	0	?	-
O=C(CCl)Nc1cccc(Oc2cnccn2)c1	-	?	0	?	0	-
O=[N+]([O-])/C=C/c1c(Cl)cccc1Cl	0	0	8.9µM	7.9µM	-	0
CCN1CCCC1CNC(=O)CN(C)S(=O)(=O)c1ccc(Cl)cc1 (stereo not given)	0	0	0	0	0	0

Bioassay records deposited in PubChem by National Center for Advancing Translational Sciences (NCATS).
